The nature of assay [1]: NCI Yeast Anticancer Drug Screen. Data for the rad50 strain (AID 155).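 Also: 0% = growth of vehicle-only cultures of the same strain.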 The settings on record: S. cerevisiae rad50 strain growth inhibition, active compounds read high. The procedure, abridged:
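Compounds were tested on a yeast strain with an engineered DNA damage repair alteration; the reported value is growth inhibition normalised to vehicle treatment.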

Assay [2] in a line: NCI Yeast Anticancer Drug Screen. Data for the mec2-1 strain (AID 157). Conditions: S. cerevisiae mec2-1 strain, active compounds read high. An outline of the steps:
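Yeast mec2-1 mutant treated with compound. Readout: growth inhibition vs vehicle controls.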

Assay [3] is described as follows: NCI Yeast Anticancer Drug Screen. Data for the sgs1 mgt1 strain (AID 161).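 Also: 0% = growth of cultures given vehicle only.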 The settings on record: S. cerevisiae sgs1 mgt1 strain, active compounds read high. The procedure, abridged: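 Inhibition of yeast growth, normalised to vehicle-treated controls, is reported for a strain bearing genetic alterations in DNA damage repair.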
The nature of assay [4]: NCI Yeast Anticancer Drug Screen. Data for the cln2 rad14 strain (AID 165).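 Also: 0% = growth equal to vehicle treated cultures.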 Conditions: S. cerevisiae cln2 rad14 strain, active compounds read high. The procedure, abridged: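 cln2 rad14 yeast strain; compound exposure; growth inhibition read vs vehicle controls.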
The nature of assay [5]: NCI Yeast Anticancer Drug Screen. Data for the bub3 strain (AID 167). Conditions: S. cerevisiae bub3 mutant strain, active compounds read high. The procedure, abridged:
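Growth of a checkpoint-deficient yeast mutant is measured after compound exposure. Values represent inhibition relative to vehicle.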

The nature of assay [6]: NCI Yeast Anticancer Drug Screen. Data for the mlh1 rad18 strain (AID 175). Conditions: S. cerevisiae mlh1 rad18 strain growth inhibition, active compounds read high. An outline of the steps: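 Yeast w/ defined DNA-repair lesions; compound exposure; growth vs vehicle controls → % inhibition.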
[7] abbreviates: at 5.0 µM (retest, dose inferred, filed as 0.5).
[8] abbreviates: at 50.0 µM (retest, dose inferred, filed as 5.0).

Compounds without any hit were thinned out: in the full panel of roughly 79,000, 15% have a hit. Values without a mark were called inactive. Calls of active or inactive are those of the source. Rule as the data show it: active = growth inhibition above about 70%; inactive = the rest.

For `CC1(C)C(=O)N(CCCCCCN2C(=O)C(C)(C)c3ccccc32)c2ccccc21`, the growth inhibition in assay [1] (setting [7]) is 20%; in assay [1] (setting [8]) it was 20%; in assay [1] (at 50.0 µM), 79.5% (active); in assay [2] (setting [7]), 4%; in assay [2] (setting [8]), 4%; in assay [2] (at 50.0 µM), 78% (active). Moreover, the growth inhibition in assay [3] (setting [7]) was 5%; in assay [3] (setting [8]), 5%; in assay [3] (at 50.0 µM), 81.5% (active); in assay [4] (setting [7]), -11%; in assay [4] (setting [8]), -11%; in assay [4] (at 50.0 µM), 83.5% (active). Further, the growth inhibition is 12% in assay [5] (setting [7]); 12% in assay [5] (setting [8]); 73.2% (active) in assay [5] (at 50.0 µM); 3% in assay [6] (setting [7]); 3% in assay [6] (setting [8]); 78.5% (active) in assay [6] (at 50.0 µM).
Consider `c1ccc(CCC2=Nc3ccccc3CO2)cc1`, for which the growth inhibition was -160% in assay [1] (setting [7]); -155% in assay [1] (setting [8]); 7.75% in assay [1] (at 50.0 µM); -48% in assay [2] (setting [7]); -56% in assay [2] (setting [8]); -6.5% in assay [2] (at 50.0 µM). In addition, the growth inhibition in assay [3] (setting [7]) was -64%; in assay [3] (setting [8]) it was -63%; in assay [3] (at 50.0 µM), 12.2%; in assay [4] (setting [7]), -67%; in assay [4] (setting [8]) it was -87%; in assay [4] (at 50.0 µM), 13.3%. The growth inhibition in assay [5] (setting [7]) was -68%; in assay [5] (setting [8]), -69%; in assay [5] (at 50.0 µM), -18.7%; in assay [6] (setting [7]), -126%; in assay [6] (setting [8]), -124%; in assay [6] (at 50.0 µM), -8.4%.
With `COc1ccc2c(c1)CCC(N1CCCC(O)C1)C2` (stereo unspecified), the growth inhibition in assay [1] (setting [7]) is 13%; in assay [1] (setting [8]) it was 98% (active); in assay [1] (at 50.0 µM), 48.9%; in assay [2] (setting [7]) it was 12%; in assay [2] (setting [8]), 99% (active); in assay [2] (at 50.0 µM) it was 56%. Moreover, the growth inhibition in assay [3] (setting [7]) was 12%; in assay [3] (setting [8]) it was 98% (active); in assay [3] (at 50.0 µM), 87.2% (active); in assay [4] (setting [7]), 25%; in assay [4] (setting [8]), 99% (active); in assay [4] (at 50.0 µM), 23.2%. For the same molecule, the growth inhibition in assay [5] (setting [7]) was 11%; in assay [5] (setting [8]) it was 99% (active); in assay [5] (at 50.0 µM), 91.2% (active); in assay [6] (setting [7]), 14%; in assay [6] (setting [8]), 98% (active); in assay [6] (at 50.0 µM), 71.4% (active).
Regarding `O=c1c2c3ccccc3[nH]c2c2cccc3c2n1CCC3`, the growth inhibition is 4% in assay [1] (setting [7]); 92% (active) in assay [1] (setting [8]); 88.7% (active) in assay [1] (at 50.0 µM); 5% in assay [2] (setting [7]); 88% (active) in assay [2] (setting [8]); 90% (active) in assay [2] (at 50.0 µM). In addition, the growth inhibition was 13% in assay [3] (setting [7]); 89% (active) in assay [3] (setting [8]); 88.2% (active) in assay [3] (at 50.0 µM); -1% in assay [4] (setting [7]); 69% in assay [4] (setting [8]); 83.5% (active) in assay [4] (at 50.0 µM). The growth inhibition in assay [5] (setting [7]) was 11%; in assay [5] (setting [8]), 96% (active); in assay [5] (at 50.0 µM) it was 89.3% (active); in assay [6] (setting [7]), 13%; in assay [6] (setting [8]), 94% (active); in assay [6] (at 50.0 µM), 88.8% (active).
`CCCCCCCCCCCCCCCC(=O)N1CCOCC1`: the growth inhibition in assay [1] (setting [7]) was -4%; in assay [1] (setting [8]) it was 94% (active); in assay [1] (at 50.0 µM), 31.4%; in assay [2] (setting [7]), -5%; in assay [2] (setting [8]) it was 97% (active); in assay [2] (at 50.0 µM) it was 31.8%. The growth inhibition in assay [3] (setting [7]) is -4%; in assay [3] (setting [8]) it was 98% (active); in assay [3] (at 50.0 µM), -13.7%; in assay [4] (setting [7]) it was 1%; in assay [4] (setting [8]) it was 62%; in assay [4] (at 50.0 µM), -64.8%. Also, the growth inhibition in assay [5] (setting [7]) is -8%; in assay [5] (setting [8]), 98% (active); in assay [5] (at 50.0 µM), 21.2%; in assay [6] (setting [7]), 17%; in assay [6] (setting [8]) it was 93% (active); in assay [6] (at 50.0 µM), 28.1%.
For the molecule `CCCC(c1ccc(O)cc1)c1ccc(O)cc1`, the growth inhibition in assay [1] (setting [7]) was 1%; in assay [1] (setting [8]) it was 98% (active); in assay [1] (at 50.0 µM), 99.5% (active); in assay [2] (setting [7]) it was -5%; in assay [2] (setting [8]), 99% (active); in assay [2] (at 50.0 µM) it was 99.5% (active). In addition, the growth inhibition in assay [3] (setting [7]) was -1%; in assay [3] (setting [8]), 95% (active); in assay [3] (at 50.0 µM), 99.4% (active); in assay [4] (setting [7]) it was 12%; in assay [4] (setting [8]), 96% (active); in assay [4] (at 50.0 µM) it was 99.2% (active). For the same molecule, the growth inhibition in assay [5] (setting [7]) is 1%; in assay [5] (setting [8]), 97% (active); in assay [5] (at 50.0 µM) it was 99.5% (active); in assay [6] (setting [7]) it was 0%; in assay [6] (setting [8]), 96% (active); in assay [6] (at 50.0 µM) it was 99.5% (active).
With `O=C(/C=C/c1ccc(Cl)c(Cl)c1)CCN1CCN(CCC(=O)/C=C/c2ccc(Cl)c(Cl)c2)CC1`, the growth inhibition was 36% in assay [1] (setting [7]); 98% (active) in assay [1] (setting [8]); 82.7% (active) in assay [1] (at 50.0 µM); 38% in assay [2] (setting [7]); 99% (active) in assay [2] (setting [8]); 85.5% (active) in assay [2] (at 50.0 µM). For the same molecule, the growth inhibition in assay [3] (setting [7]) was 11%; in assay [3] (setting [8]), 99% (active); in assay [3] (at 50.0 µM), 88.1% (active); in assay [4] (setting [7]) it was 16%; in assay [4] (setting [8]), 99% (active); in assay [4] (at 50.0 µM), 86.3% (active). Besides, the growth inhibition in assay [5] (setting [7]) is 14%; in assay [5] (setting [8]), 98% (active); in assay [5] (at 50.0 µM) it was 82% (active); in assay [6] (setting [7]), 44%; in assay [6] (setting [8]) it was 98% (active); in assay [6] (at 50.0 µM), 86.5% (active).

The values above are taken from PubChem BioAssay (NCI).
